Among the test systems are SR leukemia; RPMI-8226 leukemia; OVCAR-8 ovarian; OVCAR-5 ovarian; OVCAR-4 ovarian; SK-OV-3 ovarian; IGROV1 ovarian; OVCAR-3 ovarian; HS 578T breast; NCI/ADR-RES ovarian.
Holding throughout (assay): NCI-60 one-dose screen, 48 h (100 = growth as untreated, 0 = no growth, -100 = all killed)
What all share (conditions): 10 µM unless noted

SMILES strings stand for the structures. Several values for one entry are separate records, joined by “and”; a condition that tells them apart may be missing. Equal values may be shown once. The panel holds about 83,000 compounds, 20% with a hit somewhere; the sample as a whole holds those more often.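 A percent growth of 40 corresponds to 60% growth inhibition; 0 means no net growth; -100 means all cells died. Active threshold: below 10.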 Activity calls are given as the source filed them.

We go through 10 compounds from PubChem BioAssay (NCI).

On to `COc1cc2nc3cc([N+](=O)[O-])ccc3c(NCCNCC(C)(C)O)c2cc1OC`, for which the growth is -12.2% (active) in the test with SR leukemia; -8.62% (active) in the test on RPMI-8226 leukemia; -3.94% (active) with OVCAR-8 ovarian; 8.33% (active) with OVCAR-5 ovarian; -31.8% (active) with OVCAR-4 ovarian; 17.8% (inactive) with SK-OV-3 ovarian. The growth in the test on IGROV1 ovarian was -15.9% (active); with OVCAR-3 ovarian it was -31.2% (active); in the test with HS 578T breast, -2.1% (active); in the test on NCI/ADR-RES ovarian it was 55% (inactive).

Turning to `COc1cc(N=Nc2ccc(O)c3ncccc23)c2ncccc2c1`, the growth in the test with SR leukemia was 7.54% (active); in the test on RPMI-8226 leukemia, 31.7% (inactive); with OVCAR-8 ovarian, 17.1% (inactive); with OVCAR-5 ovarian it was 59.8% (inactive); in the test on OVCAR-4 ovarian, 17.4% (inactive); in the test with SK-OV-3 ovarian it was 43.3% (inactive). The growth in the test on IGROV1 ovarian was 27.4% (inactive); in the test with OVCAR-3 ovarian, 30.3% (inactive); in the test on HS 578T breast, 33.9% (inactive); in the test with NCI/ADR-RES ovarian, -1.77% (active).

Take `COc1ccc2c(c1)oc1c(C)c3c(c(C)c12)C(=O)N(Nc1ccccc1)C3=O`: the growth with SR leukemia is 104% (inactive); in the test with RPMI-8226 leukemia, 112% (inactive); in the test on OVCAR-8 ovarian, 104% (inactive); in the test with OVCAR-5 ovarian, 92% (inactive); with OVCAR-4 ovarian it was 100% (inactive); in the test with SK-OV-3 ovarian it was 92% (inactive). Further, the growth is 102% (inactive) in the test with IGROV1 ovarian, 105% (inactive) with OVCAR-3 ovarian, 105% (inactive) with HS 578T breast and 112% (inactive) in the test with NCI/ADR-RES ovarian.

As to `O=C(O)c1ccccc1Cc1ccc(F)c2ccccc12`, the growth with SR leukemia is 107% (inactive) and 100% (inactive); in the test on RPMI-8226 leukemia, 110% (inactive) and 96.2% (inactive); in the test on OVCAR-8 ovarian, 101% (inactive) and 102% (inactive); in the test on OVCAR-5 ovarian it was 112% (inactive) and 96.7% (inactive); in the test with OVCAR-4 ovarian it was 110% (inactive) and 96.6% (inactive); in the test on SK-OV-3 ovarian, 102% (inactive) and 122% (inactive). In addition, the growth with IGROV1 ovarian was 113% (inactive) and 119% (inactive); in the test with OVCAR-3 ovarian, 98.6% (inactive) and 108% (inactive); in the test on HS 578T breast, 95% (inactive) and 103% (inactive); in the test on NCI/ADR-RES ovarian, 114% (inactive) and 110% (inactive).

Consider `CN1C(=O)N(C)C2(c3ccccc3)N(CC(=O)Nc3ccccc3O)C(=O)NC12c1ccccc1` (stereo not given), for which the growth in the test on SR leukemia was 112% (inactive); in the test with RPMI-8226 leukemia, 106% (inactive); in the test with OVCAR-8 ovarian, 102% (inactive); in the test on OVCAR-5 ovarian, 104% (inactive); in the test with OVCAR-4 ovarian, 99.3% (inactive); in the test on SK-OV-3 ovarian, 100% (inactive). The growth with IGROV1 ovarian is 101% (inactive); in the test on OVCAR-3 ovarian it was 103% (inactive); in the test with HS 578T breast it was 105% (inactive); with NCI/ADR-RES ovarian it was 99.8% (inactive).

On to `Nc1nc2ccccc2c2c(=O)c3ccc(Cl)cc3sc12`, for which the growth is 84.4% (inactive) in the test on SR leukemia; 95.7% (inactive) with RPMI-8226 leukemia; 103% (inactive) in the test with OVCAR-8 ovarian; 101% (inactive) in the test on OVCAR-5 ovarian; 92.1% (inactive) in the test on OVCAR-4 ovarian; 98.4% (inactive) in the test on SK-OV-3 ovarian. For the same compound, the growth is 102% (inactive) with IGROV1 ovarian, 104% (inactive) in the test with OVCAR-3 ovarian, 89.3% (inactive) in the test with HS 578T breast and 110% (inactive) in the test on NCI/ADR-RES ovarian.

As to `C#CCOc1cccc(Nc2ncc3ncn(C4CCN(C(=O)CCl)C4)c3n2)c1` (stereo not given), the growth is -1.16% [6.25 µM] (active) in the test on SR leukemia; 44.1% [6.25 µM] (inactive) in the test on RPMI-8226 leukemia; 51.7% [6.25 µM] (inactive) with OVCAR-8 ovarian; 53.3% [6.25 µM] (inactive) in the test on OVCAR-5 ovarian; 36.3% [6.25 µM] (inactive) in the test with OVCAR-4 ovarian; 73.4% [6.25 µM] (inactive) in the test with SK-OV-3 ovarian. For the same compound, the growth with IGROV1 ovarian is 1% [6.25 µM] (active); in the test with OVCAR-3 ovarian, -6.2% [6.25 µM] (active); in the test with HS 578T breast, 82.2% [6.25 µM] (inactive); in the test with NCI/ADR-RES ovarian, 78% [6.25 µM] (inactive).

For the compound `O=C(/C=C/c1cccs1)Nc1ncc(Cc2ccc(Cl)c(Cl)c2)s1`, the growth is 32.7% (inactive) with SR leukemia; 78.1% (inactive) in the test with RPMI-8226 leukemia; 72.7% (inactive) in the test with OVCAR-8 ovarian; 74.1% (inactive) in the test with OVCAR-5 ovarian; 66.6% (inactive) in the test on OVCAR-4 ovarian; 68.8% (inactive) with SK-OV-3 ovarian. Moreover, the growth is 64.1% (inactive) with IGROV1 ovarian, 40.4% (inactive) in the test on OVCAR-3 ovarian, 62.4% (inactive) in the test on HS 578T breast and 60.3% (inactive) in the test with NCI/ADR-RES ovarian.

Regarding `O=C1C=CC(=O)N1c1ccc2ccccc2c1`, the growth was 40.7% (inactive) and 63.4% (inactive) with SR leukemia; 105% (inactive) and 81.3% (inactive) with RPMI-8226 leukemia; 103% (inactive) and 101% (inactive) in the test on OVCAR-8 ovarian; 96.6% (inactive) and 97.9% (inactive) with OVCAR-5 ovarian; 93.7% (inactive) with OVCAR-4 ovarian; 107% (inactive) and 99.7% (inactive) in the test on SK-OV-3 ovarian. For the same compound, the growth was 101% (inactive) and 105% (inactive) in the test on IGROV1 ovarian; 69.7% (inactive) and 93.9% (inactive) with OVCAR-3 ovarian; 93.6% (inactive) and 103% (inactive) in the test with HS 578T breast; 99.7% (inactive) and 104% (inactive) in the test on NCI/ADR-RES ovarian.

As for `CC[C@]1(O)CC2CN(CCc3c([nH]c4ccccc34)C(C(=O)OC)(c3cc4c(cc3OC)N(C=O)[C@H]3[C@@](O)(C(=O)OC)[C@H](OC(C)=O)[C@]5(CC)[C@@H]6C[C@@H]6CN6CC[C@]43[C@@H]65)C2)C1` (stereo not given in full), the growth in the test on SR leukemia is 12.7% (inactive); with RPMI-8226 leukemia, 23.4% (inactive); with OVCAR-8 ovarian, 10.3% (inactive); in the test on OVCAR-5 ovarian, 29.6% (inactive); with OVCAR-4 ovarian, 45.5% (inactive); in the test with SK-OV-3 ovarian it was -17.7% (active). The growth was 8.34% (active) in the test on IGROV1 ovarian, -53.6% (active) in the test with OVCAR-3 ovarian, -2.32% (active) in the test on HS 578T breast and -6.57% (active) in the test on NCI/ADR-RES ovarian.
